# The supplement of paper PMC3334620
# In all, about 33,000 sequences were measured (“E-score (-0.5 to 0.5)”: median about -0.043, highest 2% from about 0.37 on). What follows is part of a selection rich in the highest values, with near analogues and random picks from the rest.
# Molecular target: T1, Upc2 (UniProt Q12151)
# T1 sequence: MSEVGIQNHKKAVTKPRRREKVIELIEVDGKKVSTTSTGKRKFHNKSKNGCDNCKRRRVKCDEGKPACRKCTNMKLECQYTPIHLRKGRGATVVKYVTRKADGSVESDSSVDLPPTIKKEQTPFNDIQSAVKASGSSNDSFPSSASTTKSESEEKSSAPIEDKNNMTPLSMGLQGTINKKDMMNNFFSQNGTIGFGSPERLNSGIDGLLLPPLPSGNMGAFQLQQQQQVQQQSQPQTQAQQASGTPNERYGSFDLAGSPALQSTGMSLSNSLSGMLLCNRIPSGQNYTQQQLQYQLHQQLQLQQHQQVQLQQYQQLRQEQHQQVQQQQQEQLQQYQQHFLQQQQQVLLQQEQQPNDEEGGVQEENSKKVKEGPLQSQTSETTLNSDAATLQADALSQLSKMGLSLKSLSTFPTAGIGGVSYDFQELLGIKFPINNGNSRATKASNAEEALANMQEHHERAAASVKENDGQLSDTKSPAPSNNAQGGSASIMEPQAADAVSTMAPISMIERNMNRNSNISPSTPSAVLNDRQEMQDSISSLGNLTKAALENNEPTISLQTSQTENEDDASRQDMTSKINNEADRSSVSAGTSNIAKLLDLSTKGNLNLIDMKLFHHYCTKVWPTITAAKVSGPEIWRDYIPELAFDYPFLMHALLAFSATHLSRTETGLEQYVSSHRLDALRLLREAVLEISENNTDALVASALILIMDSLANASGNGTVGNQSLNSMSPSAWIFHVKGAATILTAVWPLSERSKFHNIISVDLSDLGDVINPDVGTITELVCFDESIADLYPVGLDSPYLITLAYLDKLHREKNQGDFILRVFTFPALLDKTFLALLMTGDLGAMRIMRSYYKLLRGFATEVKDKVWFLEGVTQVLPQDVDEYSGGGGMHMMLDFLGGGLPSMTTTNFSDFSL
# Experiment: PBM E-score (8-mer binding enrichment) (E-score (-0.5 to 0.5)); higher = stronger / more preferred TF binding
# Conditions: protein concentration: 200 nM; construct: GST-full length
# Procedure: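 Universal 'all 10-mer' protein binding microarrays (Agilent AMADID 015681) probed with GST-tagged S. cerevisiae TFs (full-length or DBD) made by in vitro transcription/translation (PURExpress), about 100-200 nM. Bound TF was detected with fluorescent anti-GST. Each ungapped 8-mer (which stands for itself and its reverse complement) is scored by the PBM enrichment score (E-score), a modified Wilcoxon-Mann-Whitney statistic from -0.5 to +0.5, computed with the Universal PBM Analysis Suite. Scale: above 0.35 generally sequence-specific binding.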
row,Sequence,PBM E-score
1,CCTGAACC,-0.146
2,CATACGCA,0.313
3,AATACGCC,0.00457
4,CTAATTCA,-0.0938
5,CGACGAGC,0.0758
6,AAAAAACA,-0.00292
7,TCCAGCCA,-0.231
8,CAATACGA,0.419
9,AGTGCAGC,-0.22
10,CTACGAAG,0.316
11,CGTAAACC,0.364
12,AGCGAGCT,0.225
13,TACGATAA,0.416
14,CCTCGTGC,0.0326
15,AGCAAGAG,-0.203
16,AGTGAAAC,-0.0497
17,CGTAAAAA,0.404
18,ATTAAACG,0.461
19,GGCGTTCA,0.0581
20,CCGTATAG,0.485
21,AGCTTGAT,-0.129
22,ATGGAGCA,-0.0645
23,ATACGGTC,0.418
24,CCGAAGAA,-0.127
25,GACGTAAA,0.228

row,Sequence,PBM E-score
1,ACGAGACT,0.337
2,CCATACTA,-0.101
3,ATACGTAT,0.372
4,ACGAGGCC,0.381
5,ATCGAGAT,-0.0275
6,CTGCTCTA,-0.0369
7,GCACGCGA,-0.0589
8,TCCGAGAA,0.248
9,AGCGTGGA,-0.0828
10,AGTTCCAG,-0.188
11,GCCCTCGC,0.219
12,AGTTATAC,0.333
13,TGTCGACA,0.063
14,ATACGAAG,0.476
15,TCTCACCA,-0.14
16,AACCTGTA,0.118
17,AGACCCCA,-0.148
18,AACGAGAC,0.437
19,ACACGACG,0.267
20,AGTTTGGC,-0.015
21,ACGGTGGG,0.134
22,CGCTCAGA,0.121
23,CCTCGTAC,0.477
24,TAATACCA,-0.0667
25,GGTACCAC,-0.18

row,Sequence,PBM E-score
1,CCGTCGAA,0.0446
2,AGTGCGAT,0.0239
3,GACGAAGC,0.00181
4,CTGGCTCC,-0.252
5,CTTGTATC,-0.0734
6,CACGAATG,0.0101
7,CCGTAACA,0.22
8,ATCGTAAA,0.448
9,GGGACGAC,-0.244
10,CGCGTTTA,0.415
11,CGGTACGC,0.324
12,ACTTCAGC,-0.178
13,ATCGATGA,-0.0519
14,TACCATGA,-0.108
15,GTTCGTGA,0.0858
16,GGTTACCA,0.156
17,CAGGTACG,0.396
18,AGATCGTG,0.0463
19,ATGAACGC,0.14
20,AAAGAATT,-0.0689
21,CAGTAACA,-0.0459
22,CTGGCGAA,-0.174
23,GTGACCAC,-0.283
24,ACCGTCGC,0.233
25,CCTCGGAC,0.199

row,Sequence,PBM E-score
1,AGCGTGAA,-0.0302
2,ACGCACGT,0.144
3,AAACGAAG,0.464
4,CACAGATA,-0.136
5,CGAAGTAG,0.00964
6,ATTTCGTC,0.0429
7,TGTATCAA,-0.0549
8,CAATACGC,0.0949
9,ACTGTTCG,0.16
10,ATTCGCAA,-0.00304
11,GTGGGTCA,-0.327
12,AGCTACTC,-0.129
13,CTTCGTAA,0.427
14,AGCGACTA,0.154
15,GGCGGGTA,-0.00895
16,AGAACGTG,-0.00321
17,CTGCAGAC,-0.0383
18,CAGATGGC,-0.0004
19,ATCGCTTA,0.364
20,CAAGATAG,-0.0974
21,CCACGAGC,-0.0694
22,CCTCTGTA,0.0279
23,ACACTGCA,-0.0747
24,CCGGAGAC,-0.0181
25,ATCTGTTC,0.0527

row,Sequence,PBM E-score
1,CAACTGCG,-0.0371
2,ACCCACAC,0.11
3,AGTACGCG,0.189
4,AATCCATG,-0.252
5,CATATACG,0.463
6,ATTCGTCC,0.0624
7,AGTCTACA,-0.115
8,AGTATAGC,0.128
9,GTCGTAAA,0.477
10,ACGCGAGG,0.219
11,TAAGGCCA,-0.013
12,ACGTACAC,0.297
13,TGTCGGAA,0.0576
14,CCTCAGTA,-0.0614
15,GCTTCGTA,0.449
16,ACAGCGGT,-0.15
17,AGCTAATC,-0.0679
18,ATGCTTAC,-0.0957
19,GTCGCTTA,0.396
20,TCGTACCA,0.476
21,CATACGAG,0.486
22,AGACGAAG,0.0695
23,GTAGTAGA,-0.0548
24,CCGGTACC,-0.196
25,GCGTCGTA,0.468

row,Sequence,PBM E-score
1,AGCGTTCC,0.117
2,TACGACTA,0.437
3,CTATACTC,0.0215
4,GGTTTGGA,-0.0119
5,CGGGGTCA,0.117
6,ATACATGC,0.169
7,ATGATCCG,-0.0506
8,CAGGAACC,-0.161
9,TAGAAACA,0.0409
10,TCAAACGA,0.471
11,GTACGAAC,0.467
12,CATTCACA,-0.114
13,CATACGGA,0.365
14,GACCCCAA,-0.0347
15,CGTCATGC,-0.202
16,GCACGAGC,-0.0167
17,ATAAGTCC,-0.0003
18,AGCTCAGA,-0.0803
19,CGTTACGA,0.417
20,ATCAATCA,0.0322
21,AACGATGT,0.388
22,GCTCTCAC,-0.32
23,AGTAAACG,0.442
24,AGTCGTTC,0.41
25,CCACGATC,0.125

row,Sequence,PBM E-score
1,GCTTAGCA,-0.00347
2,ATCTCGTA,0.464
3,AATACGAC,0.435
4,ATCGTTCA,0.443
5,AACGATAG,0.404
6,GCCAGACC,-0.138
7,TATCAGGA,0.0996
8,AGGTACGC,0.163
9,CTTAACCA,-0.0796
10,AAGTCGTC,0.121
11,ACACGGAG,-0.0181
12,ACGAGCGT,0.386
13,GCTAAACC,0.03
14,AGTGGATC,-0.0691
15,AGTGAACT,-0.117
16,CAAGGTTA,0.0313
17,ATGTACTG,-0.177
18,CGCGTAAA,0.354
19,CAACGAGG,0.278
20,GGAACGAA,0.464
21,ATCGAATA,0.211
22,ATTTTACG,0.394
23,AGCCAACC,0.0299
24,AAACGGAT,0.37
